Where “and” joins values, the source holds several entries; their conditions need not be identical. Identical values can stand only once. More than one record can exist for a structure, and the calls need not agree. Calls of active or inactive are those of the source. The calls were made as follows: active = hit-call score of the fitted dose curve at least 0.9, where 1 is the maximum; inactive = score below 0.9.
What follows are molecules tested on Matrix Metallopeptidase 3 (MMP3), MMP3 (gene 4314) (assay: BSK_BF4T_MMP3: BioMAP Diversity Plus: BF4T Assay for Matrix Metallopeptidase 3 (MMP3) Biomarker Activity (AID 2284271)). Details: primary human bronchial epithelial cells with fibroblasts.
Description: BSK_BF4T is a cell-based, multiplexed-readout assay that uses bronchial epithelial cells and dermal fibroblasts, a human vascular primary cell, with measurements taken at 24 hours after chemical dosing in a microplate: 96-well plate.BSK_BF4T_MMP3 is an assay component measured in the BSK_BF4T assay. It measures MMP-3 antibody related to regulation of gene expression using ELISA technology.Data from the assay component BSK_BF4T_MMP3 was analyzed at the endpoint, BSK_BF4T_MMP3, in the positive analysis fitting direction relative to DMSO as the negative control and baseline of activity. Using a type of binding reporter, gain or loss-of-signal activity can be used to understand protein changes. To generalize the intended target to other relatable targets, this assay endpoint is annotated to the 'protease' intended target family, where the subfamily is 'matrix metalloproteinase'.
The levels of cell surface (or secreted, indicated by the prefix "s") biomarker endpoints were measured by ELISA. Overt cytotoxicity to cells in confluent adherent cultures (all systems other than the BT system) was assessed by measuring total protein levels using sulforhodamine B (SRB) staining in parallel cultures at the time of biomarker measurements, indicated as SRB endpoints. For proliferation assays for adherent cell types, individual cell types are cultured at sub-confluence and relative cell numbers quantified by SRB staining at time points optimized for each system (48 h: 3C and CASM3C systems; 72 h: BT and HDF3CGF systems; 96 h: SAg system). SRB was performed by staining cells with 0.1% SRB after fixation with 10% TCA and reading wells at 560 nm.Viability and proliferation of PBMC (T cells) was quantified by Alamar Blue reduction for the SAg and BT systems. For PBMC viability (referred to as PBMC Cytotoxicity within the assay endpoint names), cells were plated (75,000/well in a 96-well plate) and then chemical samples added for 1 h before addition of activators, SEB and TSST-1 (20 ng/mL final concentration each). Cells were incubated for 90 h. Then, Alamar Blue (20 uL/well) (Invitrogen, Cat DAL1100) was added for 6 h, and the plates were read with a fluorescence microplate reader at 546/580 nm (excitation/emission). For PBMC proliferation, cells were plated and activated as above but incubated for only 16 h prior to addition of Alamar Blue. Plates were read after 6 h.

Row | Structure (SMILES) | AC50 | outcome
1 | FC(F)(F)C(F)(F)C(F)(F)C(F)(F)C(F)(F)C(F)(F)CC[Si](Cl)(Cl)Cl | 0.211 µM (active) | inactive
2 | NC(O)(C(F)(F)F)C(F)(F)F |  | inactive
3 | CNS(=O)(=O)C(F)(F)C(F)(F)C(F)(F)C(F)(F)C(F)(F)C(F)(F)C(F)(F)C(F)(F)F | 13.3 µM (active) | inactive
4 | O=S(=O)(O)CCC(F)(F)C(F)(F)C(F)(F)C(F)(F)C(F)(F)C(F)(F)C(F)(F)C(F)(F)F |  | inactive
5 | CCOC(=O)CC(=O)C(F)(F)C(F)(F)F |  | inactive
6 | NC(=O)C(F)(F)C(F)(F)C(F)(F)C(F)(F)C(N)=O |  | inactive
7 | O=C(Cl)C(F)(F)C(F)(F)C(F)(F)C(F)(F)C(F)(F)C(F)(F)C(F)(F)F |  | inactive
8 | FC(F)(F)C(F)(F)C(F)(F)C(F)(F)C(F)(F)C(F)(F)C(F)(F)CCI |  | inactive
9 | C=CC(=O)OCC(F)(F)C(F)(F)C(F)(F)COC(=O)C=C |  | inactive
10 | OCCCC(F)(F)C(F)(F)C(F)(F)C(F)(F)C(F)(F)C(F)(F)C(F)(F)C(F)(F)F | 40.1 µM (active) and 40.6 µM (active) | 
11 | O=C(O)C(F)(F)C(F)(F)C(F)(F)C(=O)O |  | inactive
12 | C[Si](Cl)(Cl)CCC(F)(F)C(F)(F)C(F)(F)C(F)(F)C(F)(F)C(F)(F)F |  | inactive
13 | O=C(O)C(F)(F)C(F)(F)C(F)(F)OC(F)(F)F |  | inactive
14 | CO[Si](C)(CCC(F)(F)C(F)(F)C(F)(F)C(F)(F)C(F)(F)C(F)(F)F)OC |  | inactive
15 | OCC(O)CC(F)(F)C(F)(F)C(F)(F)C(F)(F)F (stereo not given) |  | inactive
16 | O=C(O)C(F)(F)C(F)(F)C(F)(F)C(F)(F)C(F)(F)C(F)(F)C(F)F |  | inactive
17 | C=C(C)C(=O)OCC(F)(F)C(F)(F)C(F)(F)C(F)F |  | inactive

Row | Structure (SMILES) | AC50 | outcome
18 | O=C(O)C(F)(F)C(F)(F)C(F)(F)OC(F)(C(F)(F)F)C(F)(F)F | 39.5 µM (active) | inactive
19 | OCC(F)(F)C(F)(F)C(F)(F)C(F)(F)C(F)(F)C(F)(F)C(F)(F)C(F)(F)CO | 19.3 µM (active) | inactive
20 | OCC(F)(F)C(F)(F)C(F)(F)C(F)(F)C(F)(F)C(F)(F)CO |  | inactive
21 | O=C(O)CCC(F)(F)C(F)(F)C(F)(F)C(F)(F)C(F)(F)C(F)(F)C(F)(F)F |  | inactive
22 | C=CC(=O)OCCC(F)(F)C(F)(F)C(F)(F)C(F)(F)F |  | inactive
23 | CCN(CCO)S(=O)(=O)C(F)(F)C(F)(F)C(F)(F)C(F)(F)C(F)(F)C(F)(F)C(F)(F)C(F)(F)F | 24 µM (active) | inactive
24 | NS(=O)(=O)C(F)(F)C(F)(F)C(F)(F)C(F)(F)C(F)(F)C(F)(F)F | 49.5 µM (active) | inactive
25 | NC(=O)C(F)(F)C(F)(F)C(F)(F)C(F)(F)C(F)(F)C(F)(F)C(F)(F)F |  | inactive
26 | OC(O)C(F)(F)C(F)(F)F |  | inactive
27 | OCC(O)CC(F)(F)C(F)(F)C(F)(F)C(F)(F)C(F)(F)C(F)(F)C(F)(F)C(F)(F)F (stereo not given) |  | inactive
28 | FC(F)(F)C(F)(F)C(F)(F)CC1CO1 (stereo not given) |  | inactive
29 | NCC(F)(F)C(F)(F)C(F)(F)C(F)(F)C(F)(F)C(F)(F)F |  | inactive
30 | O=C(O)CCC(F)(F)C(F)(F)C(F)(F)F |  | inactive
31 | NCC(F)(F)C(F)(F)C(F)(F)C(F)(F)C(F)(F)C(F)(F)C(F)(F)C(F)(F)F |  | inactive
32 | COC(F)(C(F)F)C(F)(F)F (stereo not given) |  | inactive
33 | OCCCCC(F)(F)C(F)(F)C(F)(F)C(F)(F)F |  | inactive
34 | O=S(=O)(Cl)C(F)(F)C(F)(F)C(F)(F)C(F)(F)C(F)(F)C(F)(F)C(F)(F)C(F)(F)F |  | inactive

Source: PubChem BioAssay (EPA / NIEHS)
